PubChem BioAssay AID1850 (Southern Research Specialized Biocontainment Screening …, 2009)
Out of some 310,000 compounds screened, about 1,000 (0.32%) were called active. Not all results are given here. Entries with a potency or affinity are not part of this list. Unmarked numbers belong to inactive results. The rule behind the calls is not given here.

Assay: Inhibition of PhoP regulon, Salmonella typhi GFP reporter cells, confirmation, 4 h (AID 1850);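 note: 0% = induced wells with vehicle and 100% = uninduced wells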
Settings: Salmonella Typhi PhoP-promoter GFP reporter, fluorescence, at 50 µM, hits give high values

SMILES	inhibition [%]
CC(=O)Oc1ccc(C(=O)Nc2cc(C)on2)cc1	3.46
Nc1cccc(C(=O)N/N=C/c2ccsc2)c1	-10.7
NC(=S)N=Nc1c(O)[nH]c2ccccc12	-2.48
N=C(N)N=Nc1c(O)[nH]c2ccc(Br)cc12	-13.7
Oc1[nH]c2ccc(Br)cc2c1N=NC(=S)Nc1ccc(F)cc1	14.4
O=C(N=Nc1c(O)[nH]c2ccccc12)c1ccc(CN2CCOCC2)cc1	8.21
COc1ccc(C(=O)C(Cc2cc(C(C)=O)ccc2OC)N2CCCC2)cc1 (stereo not given)	-6.51
O=C(Nc1cccc(S(=O)(=O)N2CCOCC2)c1)c1cnccn1	-6.33
Cn1c(-c2ccc(F)cc2)cnc1NCc1cccc([N+](=O)[O-])c1	9.25
Fc1ccc(Nc2nc(N3CCOCC3)nc(N3CCOCC3)n2)cc1	4.25
COc1ccc(N2CCN(c3nc(Cl)nc(Nc4ccc(F)cc4)n3)CC2)cc1	-8.76
CCCOc1cc2c(C#N)c(N3CCCC3)nc(N)c2c(N)n1	1.34
N#Cc1c(N)c(C#N)c(-c2ccc3c(c2)OCO3)c2c1CCCC2	-3.29
Nc1c(-c2ccc(Cl)cc2)cnc2ncnn12	8.81
Nc1ncc(-c2ccc([N+](=O)[O-])cc2)cn1	4.2
Nc1ncncc1-c1ccc2ccccc2c1	-7.33
O=[N+]([O-])c1ccc(-c2cnc[nH]2)cc1	1.02
COc1ccc2cc(C(=O)C3CCCN(C(=O)c4cnccn4)C3)ccc2c1 (stereo not given)	8.69
CCc1ccccc1NC1=NCC(=O)N1C1CCCC1	0.33
COc1ccc(Nc2nc(C)cc(C)c2C#N)c(OC)c1	-0.58
COc1ccccc1CNC(=O)C1CCCN(S(C)(=O)=O)C1 (stereo not given)	-3.93
CCOC(=O)c1ccc(NC(=S)NCc2ccccc2)cc1	4.39

SMILES	inhibition [%]
Cc1ccc(S(=O)(=O)N2CCN(S(=O)(=O)c3cccs3)CC2)cc1	-0.13
CCOc1ccc(NC(=O)CSc2nnc(-c3ccncc3)n2CC2CCCO2)cc1 (stereo not given)	-0.03
CCNC(=O)NCCNC(=O)c1cc(OCC(F)(F)F)ccc1OCC(F)(F)F	1.77
O=C(c1ccc(-n2cncn2)c([N+](=O)[O-])c1)N1CCN(S(=O)(=O)c2ccc(F)c(F)c2)CC1	9.27
COc1ccc(C(=O)NNC(=S)NC(=O)c2ccco2)cc1	5.07
CCCCC(=O)NC(=S)NNC(=O)c1ccc(OC)cc1	-8.34
O=C(NNC(=S)NC(=O)c1ccc(Br)cc1)c1ccc([N+](=O)[O-])cc1	0.22
CCCOc1ccc(C(=O)NNC(=S)NC(=O)c2cccs2)cc1	19.7
CCCOc1ccc(C(=O)NNC(=S)NC(=O)c2ccccc2)cc1	2.22
C=C(C)CNC(=S)NNC(=O)c1ccc(Br)cc1	-8.67
CCC(=O)NC(=S)NNC(=O)c1ccc(OC)cc1	18.2
Cc1ccc(C(=O)NNC(=S)NC(=O)c2ccco2)cc1	-11.8
O=C(Nc1nc(-c2ccccc2Cl)cs1)c1cccnc1	3.73
CC(C)(C)c1cc(OC(=O)c2ccccc2F)ccc1O	-1
CC(=O)NC(=S)Nc1cc(C(F)(F)F)ccc1N1CCOCC1	-8.24
CCC1(C)SC(NC(C)=O)=NN1C(C)=O (stereo not given)	-7.92
Cc1cc(=O)[nH]c(N/N=C/c2cccc(Br)c2)n1	5.33
Cc1onc(-c2ccccc2)c1C(=O)OCC(=O)N(CC(C)C)c1c(N)n(Cc2ccccc2)c(=O)[nH]c1=O	0.02
Cc1ccsc1C1CC(=O)Nc2ccccc2S1 (stereo not given)	3.75
CCN(CC(=O)NCc1ccc(Cl)cc1)C(=O)CCc1ccccc1	8.65
c1ccc(CN2CCN(C(c3ccccc3)c3nnnn3Cc3ccccc3)CC2)cc1 (stereo not given)	-8.11
COc1cc(N)c(Cl)cc1C(=O)OCC(=O)N1CCCC1	-3.7

SMILES	inhibition [%]
CCC(=O)NC(=S)NNC(=O)c1ccc(O)cc1	-2.12
C=CCNC(=S)NNC(=O)c1ccc(OCCC)cc1	0.33
CSc1ncccc1C(=O)N1CCCC(C(=O)c2ccc3ccccc3c2)C1 (stereo not given)	0.25
Cc1cc(C(C)(C)C)ccc1OCCN(C)C	-2.78
CC(C)(C)c1ccc(OCCNCc2ccccc2)cc1	3.96
C[N+](C)(CCOc1ccccc1)Cc1ccccc1 (tested in a mixture with another compound)	-4.3
Cc1cc(C(C)(C)C)ccc1OCCOCCN1CCCC1	-9.74
N/C(=N/[N+](=O)[O-])N1CCN(C(=O)c2ccc(Cl)cc2)CC1	9.05
O=C(NC1CCS(=O)(=O)C1)c1ccc(-c2ccc(Br)cc2)o1 (stereo not given)	-6.5
O=C(NCCc1ccccc1Cl)c1ccc2nc3ccccc3c(=O)n2c1	-1.95
CCOC(=O)COc1cc([N+](=O)[O-])cc2cccnc12	1.87
O=[N+]([O-])c1ccc(Sc2cccc3cccnc23)cc1	-0.7
NC(N)=NC(=S)Nc1ccc(Cl)cc1	18.1
CC(C)N=C(N)N=C(N)Nc1ccc(Cl)cc1	28.9
COc1ccc(C(=O)N/C(=C\c2ccco2)C(=O)NC2CCS(=O)(=O)C2)cc1 (stereo not given)	-6.19
O=C(Nc1nnc(C2=COCCO2)o1)c1cccc(C(F)(F)F)c1	-4.95
O=C(Nc1nnc(-c2cccs2)o1)c1ccco1	9.01
COc1cccc(C(=O)Nc2nnc(-c3cccs3)o2)c1	17.3
O=C(Nc1nnc(-c2cccs2)s1)c1cccc(F)c1	-2.5
N#Cc1ccc(C(=O)Nc2nnc(-c3cccs3)o2)cc1	21.1
CN(C)S(=O)(=O)c1ccc(C(=O)Nc2nnc(-c3cccs3)o2)cc1	-4
